Reference: PubChem BioAssay AID1159580 (chemical genetic matrix, 2015)
“And” between values parts separate entries of the source, which are not always exact repeats. Equal values may be shown once. Out of some 5,500 compounds screened, about 2,000 (36%) were called active. Another 18% or so got no clear call; they are omitted. Cut-off read from the data, not from the text of the source: active = normalized growth mostly below about 0.91 (no sharp cut-off); inconclusive = no clear call, values can overlap the other calls; inactive = mostly above about 0.92. This is one part of the list.

Assay: chemical genetic growth profiling, strain panel (AID 1159580);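 note: tested at 20 µM; growth read once vehicle control cultures reached saturation at 30 °C; 1 = growth at the plate median or of vehicle wells; lower values mean less growth of the strain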
Details: S. cerevisiae deletion strains, growth OD

Measured: normalized growth

Cn1c(=O)[nH]c(=O)c2[nH]cnc21
inactive: locus YAL013W, strain DEP1, stronger effect = lower value 0.993 | locus YAL021C, strain ccr4, stronger effect = lower value 0.997 | locus YAL026C, strain drs2, stronger effect = lower value 0.989 | locus YAL030W, strain snc1, stronger effect = lower value 0.995 | locus YBL061C, strain skt5, stronger effect = lower value 1.01 | locus YBR009C, strain hhf1, stronger effect = lower value 0.999 | locus YBR021W, strain FUR4, stronger effect = lower value 0.991 | locus YBR023C, strain chs3, stronger effect = lower value 0.985 | locus YBR171W, strain sec66, stronger effect = lower value 0.982 | locus YBR229C, strain ROT2, stronger effect = lower value 0.987 | locus YBR231C, strain swc5, stronger effect = lower value 0.993 | locus YBR279W, strain paf1, stronger effect = lower value 0.988 | locus YCL011C, strain gbp2, stronger effect = lower value 1 | locus YCL016C, strain dcc1, stronger effect = lower value 0.987 | locus YCL029C, strain bik1, stronger effect = lower value 0.971 | locus YCL061C, strain MRC1, stronger effect = lower value 0.981 | locus YCL069W, strain vba3, stronger effect = lower value 0.999 | locus YCR088W, strain abp1, stronger effect = lower value 0.988 | locus YDL005C, strain med2, stronger effect = lower value 0.966 | locus YDL035C, strain GPR1, stronger effect = lower value 1 | locus YDL040C, strain nat1, stronger effect = lower value 0.99 | locus YDL074C, strain BRE1, stronger effect = lower value 1.01 | locus YDL101C, strain DUN1, stronger effect = lower value 0.984 | locus YDL134C, strain PPH21, stronger effect = lower value 0.999 | locus YDL185W, strain tfp1, stronger effect = lower value 0.955 | locus YDL192W, strain arf1, stronger effect = lower value 0.981 | locus YDR001C, strain nth1, stronger effect = lower value 0.996 | locus YDR069C, strain doa4, stronger effect = lower value 0.971 | locus YDR101C, strain arx1, stronger effect = lower value 0.981 | locus YDR137W, strain rgp1, stronger effect = lower value 0.979 | locus YDR150W, strain NUM1, stronger effect = lower value 0.994 | locus YDR159W, strain sac3, stronger effect = lower value 0.956 | locus YDR162C, strain NBP2, stronger effect = lower value 0.988 | locus YDR195W, strain ref2 1 | locus YDR297W, strain sur2, stronger effect = lower value 1 | locus YDR318W, strain mcm21, stronger effect = lower value 0.98 | locus YDR334W, strain swr1, stronger effect = lower value 1.01 | locus YDR335W, strain msn5, stronger effect = lower value 0.997 | locus YDR388W, stronger effect = lower value 0.966 | locus YDR392W, strain spt3, stronger effect = lower value 0.941 | locus YDR502C, strain sam2, stronger effect = lower value 0.982 | locus YEL003W, strain gim4, stronger effect = lower value 1 | locus YEL037C, strain rad23, stronger effect = lower value 1 | locus YEL061C, strain CIN8 (second series), stronger effect = lower value 0.999 | locus YEL061C, strain CIN8, stronger effect = lower value 0.994 | locus YER015W, strain faa2, stronger effect = lower value 0.996 | locus YER016W, strain bim1, stronger effect = lower value 1.01 | locus YER110C, stronger effect = lower value 0.969 | locus YER111C, strain swi4, stronger effect = lower value 1 | locus YER155C, strain BEM2 (second series), stronger effect = lower value 0.981 | locus YER155C, strain BEM2, stronger effect = lower value 0.989 | locus YER167W, strain BCK2, stronger effect = lower value 0.975 | locus YFR010W, strain ubp6, stronger effect = lower value 1 | locus YGL078C, strain dbp3, stronger effect = lower value 0.969 | locus YGL086W, strain mad1, stronger effect = lower value 0.977 | locus YGL167C, strain pmr1, stronger effect = lower value 1 | locus YGL173C, strain kem1, stronger effect = lower value 0.991 | locus YGL227W, strain vid30, stronger effect = lower value 0.999 | locus YGL240W, strain doc1, stronger effect = lower value 0.969 | locus YGL248W, strain PDE1, stronger effect = lower value 0.983 | locus YGL253W, strain hxk2, stronger effect = lower value 0.975 | locus YGR078C, strain PAC10, stronger effect = lower value 0.996 | locus YGR135W, strain pre9, stronger effect = lower value 0.977 | locus YGR229C, strain SMI1, stronger effect = lower value 0.993 | locus YGR252W, strain gcn5, stronger effect = lower value 1.06 | locus YHR013C, strain ard1, stronger effect = lower value 0.975 | locus YHR027C, strain rpn1, stronger effect = lower value 0.983 | locus YHR030C, strain SLT2, stronger effect = lower value 0.981 and 0.987 | locus YHR079C, strain IRE1 (second series), stronger effect = lower value 0.97 | locus YHR079C, strain IRE1, stronger effect = lower value 0.984 | locus YHR094C, strain hxt1, stronger effect = lower value 0.977 | locus YHR129C, strain ARP1, stronger effect = lower value 0.994 | locus YHR142W, strain chs7, stronger effect = lower value 1 | locus YHR200W, strain rpn10, stronger effect = lower value 0.968 | locus YIL066C, strain RNR3, stronger effect = lower value 0.988 | locus YIL073C, strain SPO22, stronger effect = lower value 0.935 | locus YIL125W, strain kgd1, stronger effect = lower value 0.971 | locus YIR030C, strain dcg1, stronger effect = lower value 0.967 | locus YJL092W, strain hpr5, stronger effect = lower value 0.996 | locus YJL095W, strain BCK1 (second series), stronger effect = lower value 0.999 | locus YJL095W, strain BCK1, stronger effect = lower value 0.977 and 0.976 | locus YJL115W, strain asf1, stronger effect = lower value 0.973 | locus YJL129C, strain trk1, stronger effect = lower value 0.968 | locus YJL134W, strain LCB3, stronger effect = lower value 0.987 | locus YJL154C, strain vps35, stronger effect = lower value 0.998 | locus YJL164C, strain tpk1, stronger effect = lower value 1.01 | locus YJL166W, strain qcr8, stronger effect = lower value 1 | locus YJL168C, strain set2, stronger effect = lower value 0.973 | locus YJL187C, strain SWE1 (second series), stronger effect = lower value 0.987 | locus YJR043C, strain POL32, stronger effect = lower value 1 | locus YJR066W, strain TOR1, stronger effect = lower value 0.911
